Screening results: PubChem, National Center for Advancing Translational Sciences (NCATS)
Shown are actives, neighbours in structure and some others; about 2.7% of the full set was active somewhere.
HepG2 tox: kills HepG2 cells in TGF-b inhibitor counter-screen | 0.76% of 410,000 active | Potency, µM (highest dose often 46.1 µM), inactives show at the highest dose activity change, negative = cytotoxicity, actives largely listed as cytotoxic | HepG2 CAGA-GFP viability, ATP luminescence, 18 h | AID 588856
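CellTiter-Glo luminescence gave cytotoxicity after 18 hours at 37 degrees C. The cells were HepG2 CAGA-GFP in 1% FBS DMEM, stimulated with 500 pg/mL TGF-beta after compound addition. %Activity was normalised to no-cell wells (complete cell-killing) and DMSO (no toxicity), and curves were fitted and classified.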
ALOX12 inh: blocks human arachidonate 12S-lipoxygenase; P18054; purified 12hLO, xylenol orange hydroperoxide absorbance; Potency, µM (highest dose often 108 µM), for inactives: at the highest dose activity change, negative = inhibition, usual class: inhibitors; 1.1% of 580,000 active; further: on the % scale 0 is the no-effect control and ±100 the full control effect
Target sequence (P18054 whole entry, looked up): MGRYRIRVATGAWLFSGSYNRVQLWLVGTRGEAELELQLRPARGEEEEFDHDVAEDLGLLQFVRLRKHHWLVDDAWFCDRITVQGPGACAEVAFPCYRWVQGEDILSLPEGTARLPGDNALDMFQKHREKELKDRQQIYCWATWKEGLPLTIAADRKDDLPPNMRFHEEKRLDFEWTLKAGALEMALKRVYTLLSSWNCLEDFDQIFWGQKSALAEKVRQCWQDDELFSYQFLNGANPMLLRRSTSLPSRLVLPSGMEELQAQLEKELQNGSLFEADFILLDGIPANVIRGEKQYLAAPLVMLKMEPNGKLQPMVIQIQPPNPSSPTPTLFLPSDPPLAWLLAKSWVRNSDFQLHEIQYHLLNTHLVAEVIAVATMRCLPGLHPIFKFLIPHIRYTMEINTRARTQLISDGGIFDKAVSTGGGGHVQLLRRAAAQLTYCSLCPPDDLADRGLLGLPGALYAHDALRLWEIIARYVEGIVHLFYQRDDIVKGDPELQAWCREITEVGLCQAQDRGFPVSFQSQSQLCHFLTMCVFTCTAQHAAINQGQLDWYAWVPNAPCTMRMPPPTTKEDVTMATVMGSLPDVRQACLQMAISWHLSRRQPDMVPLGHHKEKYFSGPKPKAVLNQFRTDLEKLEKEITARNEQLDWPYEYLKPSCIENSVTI
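Purified human 12hLO at 150 nM in 25 mM Hepes, 0.01% Triton X-100, pH 7.0, preincubated 15 min at room temperature with compound. Reaction started with 40 uM arachidonic acid, 30 min at room temperature. Hydroperoxide measured by Fe-xylenol orange, 573/405 nm absorbance ratio.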
TGFb inhibitor: inhibitors of TGF-b signaling | HepG2 CAGA-GFP TGF-b/SMAD3 reporter, GFP fluorescence, 18 h; TGF-beta stimulated, 500 pg/mL final | Potency, µM (titrated, usually from 46.1 µM), without a hit: at the top dose activity, negative = inhibition, actives largely listed as inhibitors | 1.2% of 410,000 active | AID 588855; further: on the % scale 0 is the no-effect control and ±100 the full control effect; nearly all actives have a fitted effect of over 65% in size
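Cell-based qHTS in HEPG2 carrying a CAGA-GFP Smad reporter; compounds added before 500 pg/mL final TGF-beta, 18 h incubation at 37 degrees C, GFP fluorescence quantified per cell by imaging cytometry.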
ATXN2 expr inh: reduces ATXN2 reporter expression in HEK-293 cells; HEK-293 ATXN2-luciferase reporter, luminescence, 24 h; Potency, µM (titrated, usually from 57 µM), for inactives: at the top dose activity change, negative = inhibition, hits mostly inhibitors; 0.72% of 360,000 active; AID 1745845; further: on the % scale 0 is the no-effect control and ±100 the full control effect; nearly all actives have a fitted effect of over 55% in size
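ATXN2-luciferase reporter cells (luciferase flanked by upstream and downstream ATXN2 gene portions) were treated 24 h at 37 °C with compounds at up to 57 uM. SteadyGlo luminescence gave expression; GF-AFC fluorescence gave viability.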
S2 tox: cell viability loss in ATXN counter-screen. S2 cells (HEK-293 line with an ATXN2-luciferase reporter) viability, CellTiter-Fluor protease fluorescence, 24 h. Potency, µM (titrated, usually from 56.7 µM), most hits filed as cytotoxic. 0.49% of 400,000 active; further: nearly all actives have a fitted effect of over 40% in size
An asterisk follows results filed as active; i = inactive; ? = inconclusive; nt = no result given; ! = not confirmed by another sample; [ ] = another dose, or the depositor's remark. The call rests on the fitted dose curve; in most records, active means well fitted curve in the direction sought with a large enough effect; inconclusive means small, poorly fitted or top-dose-only effect, or another doubt; inactive means no such curve, though single readings can be large; an effect the other way counts as inactive or inconclusive. Potency means the concentration at half of the fitted maximal effect.

SMILES	HepG2 tox	ALOX12 inh	TGFb inhibitor	ATXN2 expr inh	S2 tox
CCOC(=O)N1CCN(Cc2cc(=O)oc3cc(C)ccc23)CC1	nt	1.8%	nt	nt	nt
O=C(COC(=O)C1CC(=O)N(c2nc(-c3ccc(Cl)cc3)cs2)C1)c1ccc(Cl)cc1 (configuration not stated)	nt	-4.1%	nt	nt	nt
C=CCc1cccc(/C=N/NC(=O)CCC(=O)Nc2ccc(C)cc2)c1O	-38.5%	12.9%	-41.8%	14.1µM*	i
CCCC(=O)c1cc(O)c(O)cc1O	nt	1.65µM*	nt	2.3%[116 µM]	?
c1ccc(OCc2nnc3sc(-c4cccs4)nn23)cc1	-3.5%	?	?	2.0%	i
CC[C@@H](C)[C@H](CNC)NC[C@@H](Cc1cccc2ccccc12)NCCc1cccc(C(F)(F)F)c1	-110.2%	?	?	-22.3%	35.5µM*
COc1ccc(Sc2nnc(Cc3ccccc3)c3ccccc23)cc1	22.8%	?	-17.9%	?	i
O=C(Cc1cccc2ccccc12)Nc1ccc(Br)cc1C(=O)O	14.1µM*	?	-23.2%	nt	nt
CCOC(=O)Cc1csc(NC(=O)NC2(C(F)(F)F)Oc3ccc(Cl)cc3O2)n1 (configuration not stated)	-42.8%	?	-6.3%	-9.6%	i
CCS(=O)c1ccccc1C(=O)NCc1ccc(C)cc1 (configuration not stated)	nt	17.8µM*	nt	nt	nt
S=c1[nH]nc(-c2cc(-c3ccccc3)n[nH]2)n1/N=C/c1ccc(Br)s1	-18.8%	25.1µM*	-2.1%	14.5%	i
Cn1c(NCc2ccncc2)nc2cc(-c3ccsc3)sc2c1=O	0.7%	10.1%	?	1.4%	i
O=c1[nH]c(=S)[nH]cc1Oc1ccc(Br)cc1Br	-3.2%	11.2µM*	-1.7%	-5.9%	i
COc1ccc(OC)c(NC(=O)Nc2nnc(N(C)C3CCCCC3)s2)c1	nt	54.5%	nt	nt	nt
Cc1ccc(C(=O)N[C@H]2CO[C@H]3[C@@H]2OC[C@@H]3Nc2nccc(-c3ccc(-c4ccccc4)cc3)n2)cc1	nt	15.0%	nt	nt	nt
Cc1ccc2c(c1)c1c(n2CC(O)CN2CCCCCC2)CCCC1 (configuration not stated)	-40.7%	-4.3%	-19.9%	-28.8%	?
COc1cccc(C2CC(=O)N3CN(C4CCCCC4)CSC3=C2C#N)c1 (configuration not stated)	-23.9%	12.6µM*	-1.4%	11.2%	?
COc1ccc(CN([C@H](C)CO)S(=O)(=O)N(Cc2ccccc2)[C@H](CO)C(C)C)cc1	-19.9%	-13.3%	-31.1%	-9.8%	?
O=C(CSc1ccc2nnc(-c3cccnc3)n2n1)NCC1CCCO1 (configuration not stated)	-5.6%	25.4%	3.5%	3.2%	i
CCOc1ccc(-c2cn3c(n2)sc2cc(C(=O)NCCCN(CC)CC)ccc23)cc1	10µM*	?	?	8.91µM*	12.6µM*
CC(=O)N1c2ccccc2NC2=C(C(=O)CCC2)C1c1ccccc1 (configuration not stated)	nt	-2.8%	nt	nt	nt
Cc1ccc(Sc2ccc(NC(=O)c3cc(C)ccc3C)cc2)c(C)c1	nt	-0.7%	nt	nt	nt
Cc1ccc(C)c(N2N=C(C(=O)Nc3ccccc3N3CCOCC3)CCC2=O)c1	-5.4%	24.1%	14.4%	-12.0%	i
O=C(NN=c1c(=O)c2ccccc2c1=O)c1ccccc1	15.8µM*	5.1%	11.2µM*	-15.0%	i
Cc1ccc(Sc2ccc(NC(=O)CCl)cc2)c(C)c1	-89.8%	?	?	31.6µM*	nt
SMILES	HepG2 tox	ALOX12 inh	TGFb inhibitor	ATXN2 expr inh	S2 tox
Cc1c(CCC(=O)NCc2ccc(F)cc2)c(=O)oc2c(C)c(O)ccc12	nt	-3.2%	nt	nt	nt
O=C(CN(CCc1ccccc1)S(=O)(=O)c1ccc(Br)cc1)NCc1ccc(Cl)cc1	-29.8%	4.47µM*	7.0%	12.4%	i
Cc1nc2ccn(Cc3ccco3)c(=O)c2cc1C(=O)NCc1ccc(Cl)cc1	-19.8%	?	10µM*	nt	nt
O=C(c1ccccc1)c1coc2c1C(=O)c1ccccc1C2=O	10µM*	-3.0%	?	-1.0%	i
COc1ccc(C(=O)/C=C2/C(=O)Nc3ccccc32)cc1OC	-14.7%	-19.6%	-2.3%	nt	?
C[n+]1c2n(c3ccccc31)N=C(c1cc(C(C)(C)C)c(O)c(C(C)(C)C)c1)CS2	-160.0%	28.2µM*	6.31µM*	?	22.4µM*
Nc1nc(Nc2ccc(Cl)cc2)nc2ccccc12	-48.3%	-41.5%	17.8µM*	44.5%	i
CCOC(=O)c1c(C(F)(F)C(F)(F)C(F)(F)C(F)(F)F)n[nH]c1C	12.6µM*	-9.8%	?	-13.7%	i
Cn1c(SCc2ccc(Cl)c(Cl)c2)nnc1-c1cccnc1	nt	-7.0%	nt	nt	nt
CCN(C(=O)c1cccs1)c1nc(-c2ccc(OC)cc2)cs1	-7.3%	11.1%	5.8%	35.9%	i
Cc1ccc(Cc2c[nH]c(=S)s2)cc1	10.6%	35.5µM*	6.4%	11.6%	i
CCNC(=S)N/N=C/c1cn(Cc2ccc(F)cc2)c2ccccc12	-2.4%	39.8µM*	?	?	?
O=C(Nc1ccc2nc(N3CCN(C4CCCCC4)CC3)cc(C(=O)O)c2c1)c1ccc(Cl)cc1	nt	12.6µM*	nt	nt	nt
O=S(=O)(NCC(c1ccccc1)N1CCC(O)CC1)c1ccc(Cl)cc1 (configuration not stated)	-41.0%	-0.5%	-0.2%	-4.5%	i
C=CCNCc1ccccc1OCC	nt	-5.5%	nt	nt	nt
C=CCOc1ccccc1C(=O)/C=C1/C(=O)Nc2ccccc21	6.31µM*	-11.6%	?	-13.9%	?
Cn1cc(C(=O)N2CCN(S(=O)(=O)c3ccc(Br)cc3)CC2)c2ccccc21	nt	-12.8%	nt	nt	nt
Cc1ccc(S[C@@H](CCN2CC[C@H](C(C)(C)C)CCC2=O)c2ccccc2)cc1	12.6µM*	?	?	0.0%	?
CCN(CCN(C)C)C(=O)C1CCN(S(=O)(=O)c2c(C)noc2/C=C/c2ccccc2F)CC1	15.8µM*!	?	?	nt	?
Cc1ccc(/C=C2\OC(=O)c3ccccc32)cc1	62.2%	8.9%	59.2%	41.7%	i
CN(C)CCCN(C(=O)COc1ccc(Cl)cc1)c1nc2c(F)cccc2s1	3.9%	39.8µM*!	?	-0.2%	i
O=C(c1ccc(F)cc1Cl)N1CCC2(CC1)NC(=O)N(c1ccccc1Cl)N2	nt	1.41µM*	nt	nt	nt
Cc1nc2ccn(Cc3cccs3)c(=O)c2cc1C(=O)N1CCN(c2ccccc2F)CC1	-22.3%	-4.0%	20µM*	nt	nt
